Reference: PubChem BioAssay (Tox21)
Inconclusive results are not listed. Where a call stands in place of a potency, no number is given. Active and inactive are the calls of the source. Calls follow the shape of the dose curve; as a rule, active = well fitted activation curve with a large enough effect in the repeat runs; inconclusive = weak or mixed curves; inactive = flat fitted curve, though single readings scatter.

Assay: A CellTox Green Cytotoxicity Assay to monitor cytotoxicity in HepG2 cells - 40 hour (AID 1224879); also: nearly all actives have a fitted effect of over 40% in size
Details: CellTox Green fluorescence; series mostly up to 76.8 µM
Procedure, shortened: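 Read-out is fluorescence of a cyanine dye excluded from live cells that stains DNA of dead HepG2 cells, with signal proportional to cytotoxicity. Plates were read at 0, 8, 16, 24, 32 and 40 h after compound addition.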

Structure (SMILES) | Potency
N=C(N)S(=O)O | inactive
CC[C@@]1(c2ccccc2)NC(=O)N(C)C1=O | inactive
CC(=O)Oc1ccc(C(C)=O)cc1 | inactive
Cc1ccc(N)nc1 | inactive
CCCOc1ccc(C(=O)OCCN(CC)CC)cc1N | inactive
CCCCCCC(O)CO (stereo not drawn) | inactive
CC(=O)OC/C=C(/C)CCC=C(C)C | inactive
CC(C)(C)OC(=O)c1ccccc1C(=O)O | inactive
CC1=C(O)C(=O)CO1 | inactive
O=C(O)Cc1ccccc1Oc1ccc(Cl)cc1Cl | inactive
O=c1c(O)c(O)c1=O | inactive
NCC1CCC(C(=O)Oc2ccc(CCC(=O)O)cc2)CC1 (stereo not drawn) | inactive
Cc1cc(=O)oc2cc(O[C@@H]3SC[C@@H](O)[C@H](O)[C@H]3O)ccc12 | inactive
CO/N=C(\C(=O)O)c1csc(NC(=O)CCl)n1 | inactive
C=CCN1CCc2nc(N)sc2CC1 | inactive
COc1ccc2cc(CCC(C)=O)ccc2c1 | inactive
CCCCCCCCC1CO1 (stereo not drawn) | inactive
Cc1nc2ccc(Cl)cc2[nH]1 | inactive
CC(C)c1cc(C(C)C)cc(C(C)C)c1 | inactive

Structure (SMILES) | Potency
COC(=O)c1ccc(NC(C)=O)cc1OC | inactive
O=S(=O)(O)c1ccc(Cl)cc1 | inactive
C=COCCCCO | inactive
C/C(=N\O)c1ccc(OCC(=O)N2CCCCC2)cc1 | inactive
Cc1cccc(N)n1 | inactive
CCCCCCCCCCCC(C)=O | inactive
CN(C)CCc1c[nH]c2ccc(C[C@H]3COC(=O)N3)cc12 | inactive
CC(=O)/C=C/C=C1/C2CCC(C2)C1(C)C (stereo not drawn) | inactive
Cc1ccc(O)c([N+](=O)[O-])c1 | inactive
CCCCN=C(N)N=C(N)N | inactive
CN(C)CCC[C@@]1(c2ccc(F)cc2)OCc2cc(C#N)ccc21 | inactive
O=C(O)P(=O)(O)O | inactive
CC(=O)SCC(CC(=O)c1ccc(C)cc1)C(=O)O (stereo not drawn) | inactive
CC(C)(C)C(=O)CCc1ccc(Cl)cc1 | inactive
Nc1ccc(C(=O)NCC(=O)O)cc1 | inactive
NC(=O)CC[C@@H](N)C(=O)O | inactive
C[n+]1ccccc1/C=N/O | inactive
COc1cc2nc(N3CCN(C(=O)C4CCCO4)CC3)nc(N)c2cc1OC (stereo not drawn) | inactive
COc1cnc(NS(=O)(=O)c2ccc(N)cc2)nc1 | inactive
